Source: PubChem (National Center for Advancing Translational Sciences (NCATS))
FLuc modulator = inhibits or activates purified firefly luciferase, miR-21 counter-screen. 360,000 compounds, 6.9% hits. AID 588342. P08659. purified FLuc, Km substrates, luminescence inhibition. Potency, µM (highest dose often 57.5 µM), without a hit: at the highest dose activity change, negative = inhibition, actives largely listed as inhibitors;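 note: plate controls were vehicle for no effect and reference inhibitor for full effect; nearly all actives have a fitted effect of over 55% in size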
Target sequence (P08659 whole entry, looked up): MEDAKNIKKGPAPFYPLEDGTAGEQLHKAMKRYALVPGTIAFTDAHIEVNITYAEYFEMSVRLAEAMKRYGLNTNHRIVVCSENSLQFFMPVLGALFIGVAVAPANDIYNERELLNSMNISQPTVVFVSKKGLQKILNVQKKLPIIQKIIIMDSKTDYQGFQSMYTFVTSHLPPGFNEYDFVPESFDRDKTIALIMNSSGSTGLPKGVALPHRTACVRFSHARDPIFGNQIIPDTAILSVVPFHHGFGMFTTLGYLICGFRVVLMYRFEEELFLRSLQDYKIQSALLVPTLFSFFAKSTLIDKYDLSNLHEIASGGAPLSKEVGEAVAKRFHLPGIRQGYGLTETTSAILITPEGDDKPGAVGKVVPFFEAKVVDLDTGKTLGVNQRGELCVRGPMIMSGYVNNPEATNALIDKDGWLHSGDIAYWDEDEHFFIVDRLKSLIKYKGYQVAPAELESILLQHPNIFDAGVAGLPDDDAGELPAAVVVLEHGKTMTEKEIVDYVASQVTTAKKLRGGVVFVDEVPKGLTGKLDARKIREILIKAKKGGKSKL
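Purified P. pyralis luciferase (10nM final) with 10uM D-luciferin and 10uM ATP (Km levels) in 50mM Tris acetate pH 7.5, 10mM Mg acetate, 0.01% Tween-20, 0.05% BSA; qHTS 6-point titration, ~60 µM downward; luminescence read.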
Rab9 promoter act = activators of Rab9 promoter; Huh7 Rab9 promoter-luciferase reporter, luminescence, 24 h; Potency, µM (top dose mostly 9.22 µM), for the others: at the top dose activation, negative = inhibition, actives largely listed as activators; 320,000 compounds, 2.8% hits; note: % of control where 0% means no effect; nearly all actives have a fitted effect of over 60% in size
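Luminescence from Amplite-detected luciferase (10 minutes, ambient) reports Rab9 promoter activation. Before that, stable Rab9-luciferase Huh7 cells (1500/well, reduced-serum OP-MEM I plus 10% FBS) were exposed to compound for 24 hours at 37C.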
ELG1 genotoxic = inducers of genotoxicity in HEK293T ELG1-luciferase cells. HEK293T ELG1-luciferase reporter, luminescence, 16 h. Potency, µM (titrated, usually from 46 µM), inactives show at the top dose activity change, positive = activation, usual class: activators. AID 504466. 330,000 compounds, 1.3% hits; note: % of control where 0% means no effect; nearly all actives have a fitted effect of over 60% in size
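Screening used a luciferase reporter fused to human ELG1 in HEK293T cells. Luminescence was read on a CCD plate imager after 16 hr exposure and 30 min ONE-Glo incubation.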
NPC1 promoter act = activates the NPC1 promoter. Huh7 NPC1 promoter luciferase reporter, 24 h. 320,000 compounds, 2.4% hits. AID 485313. Potency, µM (top dose mostly 9.22 µM), inactives show top-dose activation, usual class: activators; note: % of control where 0% means no effect; nearly all actives have a fitted effect of over 60% in size
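Huh7 cells stably carrying NPC1 promoter–luciferase, plated in Opti-MEM with 10% FBS for 2 h, were exposed to compound in DMSO for 24 h at 37 °C; luciferase reagent was added for 10 min and luminescence read.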
ELG1 repair inh = ELG1-dependent DNA repair inhibition; HEK293T ELG1-luciferase reporter, luminescence, 16 h; DNA damage induced by 5-fluorouridine; 330,000 compounds, 2.3% hits; AID 504467; Potency, µM (top dose mostly 46.1 µM), without a hit: at the highest dose activity change, negative = inhibition, actives largely listed as inhibitors; note: % is set by controls: 0 for no effect and ±100 for the full control effect; nearly all actives have a fitted effect of over 55% in size
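Reporter activity after DNA damage by 5-fluorouridine is monitored. Compound-treated cells incubate 16 hr at 37 °C, then ONE-Glo is added for 30 min before luminescence reading.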
SMN2 splice up = increases expression of the SMN2 splice variant; HEK293 SMN2-luciferase splicing reporter, luminescence, 30-36 h; Potency, µM (doses to about 46.1 µM), without a hit: at the highest dose activity change, positive = activation, usual class: activators; 210,000 compounds, 2.8% hits; AID 1458; note: % of control where 0% means no effect; nearly all actives have a fitted effect of over 55% in size
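HEK293 cells carry an SMN2 minigene-luciferase reporter in which exon 7 inclusion puts luciferase in frame. Cells were seeded at 2000 cells/well, attached for 10-12 hours, then exposed to compounds for 30-36 hours at 37C before ONE-Glo luminescence.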
Numbers without * were called inactive; [ ] = remark or other dose. Most compounds without a hit are left out; they make up all but 9.2% or so of the library. Calls come from the whole dose curve; as a rule, active = well fitted curve in the direction sought with a large enough effect; inconclusive = small, poorly fitted or top-dose-only effect, or another doubt; inactive = no such curve, though single readings can be large; an effect the other way counts as inactive or inconclusive. Potency is the fitted concentration of half-maximal effect.

What do the screens show for `Cc1cc(C)c(S(=O)(=O)/N=C2\C=C(Nc3ccc(C(=O)O)cc3)C(=O)c3ccccc32)c(C)c1`?
FLuc modulator: inconclusive; Rab9 promoter act: -37%; ELG1 genotoxic: -34%; NPC1 promoter act: -28%; ELG1 repair inh: 3.3µM*

What do the screens show for `N#Cc1c(NC(=O)CSc2nc(N)cc(=O)[nH]2)sc2c1CCCCCC2`?
FLuc modulator: -2%; Rab9 promoter act: -12%; ELG1 genotoxic: -2%; NPC1 promoter act: -2%; ELG1 repair inh: inconclusive; SMN2 splice up: -107%

Results for CCCCc1nc2c(c3c1C[C@H](C)OC3)CN(S(=O)(=O)c1ccc(Cl)c3nonc13)CC2 ?
SMN2 splice up: -10%[9.22 µM]

What do the screens show for `O=C(/C=C/c1ccco1)Nc1cccnc1Cl`?
FLuc modulator: 15µM*; Rab9 promoter act: 4µM*; ELG1 genotoxic: inconclusive; NPC1 promoter act: 4µM*; ELG1 repair inh: inconclusive

What do the screens show for `CCCc1c(C)nc2ccccc2c1SCCC#N`?
FLuc modulator: -8%; Rab9 promoter act: -6%; ELG1 genotoxic: -8%; NPC1 promoter act: 9%; ELG1 repair inh: 23µM*; SMN2 splice up: -44%

How did O=C(Cn1ncc(Cl)c(Cl)c1=O)NC1CCCCC1 do in these assays?
Rab9 promoter act: -43%; ELG1 genotoxic: -8%; NPC1 promoter act: -35%; ELG1 repair inh: inconclusive

Results for CCc1cccc(NC(=O)c2sc3nc4n(c(=O)c3c2C)CCC4)c1 ?
FLuc modulator: 17µM*; Rab9 promoter act: 2.8µM*; ELG1 genotoxic: inconclusive; NPC1 promoter act: 2µM*; ELG1 repair inh: inconclusive

How did Cc1cccc(N2CCN(C(=O)c3ccc(Cl)c(S(=O)(=O)NCc4ccco4)c3)CC2)c1C do in these assays?
FLuc modulator: -1%; Rab9 promoter act: -1%; ELG1 genotoxic: -16%; NPC1 promoter act: -7%; ELG1 repair inh: 18µM*; SMN2 splice up: -24%

What do the screens show for `CCOc1ccc(S(=O)(=O)Nc2ccc(-c3ccc(N4CCCC4)nn3)cc2)cc1`?
FLuc modulator: 0%

How did CCN1C(=O)[C@H]2[C@H]3CN=C(SCC4CC4)N3[C@@](CC)(C(=O)OC)[C@H]2C1=O do in these assays?
ELG1 genotoxic: -3%; ELG1 repair inh: 21%

Results for Cc1cccc(OCC(=O)Nc2ccc3nc(Nc4cccc(Cl)c4)cc(C)c3c2)c1 ?
FLuc modulator: -4%

What do the screens show for `COc1cc(CN2CCN(Cc3ccc([N+](=O)[O-])cc3)CC2)c([N+](=O)[O-])cc1OC`?
FLuc modulator: -1%; Rab9 promoter act: -12%; ELG1 genotoxic: -8%; NPC1 promoter act: -17%; ELG1 repair inh: 18µM*; SMN2 splice up: -61%

How did CCOc1ccccc1/C=C/C(=O)c1ccc(Cl)cc1 do in these assays?
FLuc modulator: inconclusive; Rab9 promoter act: 11%; ELG1 genotoxic: 10%; NPC1 promoter act: 17%; ELG1 repair inh: inconclusive; SMN2 splice up: -58%

Results for CCCSCCCNC(=O)c1ccc(C)c(NC(=O)c2nsc3ccccc23)c1 ?
FLuc modulator: -14%

Results for CCOC(=O)c1cccc(NC(=O)c2ccc(NC(=O)c3ccco3)cc2)c1 ?
FLuc modulator: 0%; Rab9 promoter act: 3%; ELG1 genotoxic: 4%; NPC1 promoter act: -1%; ELG1 repair inh: inconclusive

Results for CCOc1ccc2nc(N3CCOCC3)nc(C)c2c1 ?
FLuc modulator: 11µM*; Rab9 promoter act: inconclusive; ELG1 genotoxic: 9.2µM*; NPC1 promoter act: 4µM*; ELG1 repair inh: inconclusive; SMN2 splice up: 2.8µM*

Results for COc1cc(CNCc2ccccn2)ccc1OCc1ccc(Cl)c(Cl)c1 ?
FLuc modulator: 17µM*; Rab9 promoter act: 13%; ELG1 genotoxic: 10%; NPC1 promoter act: 11%; ELG1 repair inh: inconclusive; SMN2 splice up: 7%

Results for Cc1cc(N2CCC(C(=O)Nc3ccc(F)cc3F)CC2)n2nc(C)c(-c3ccc(Cl)cc3)c2n1 ?
FLuc modulator: 4%; SMN2 splice up: -2%
